Measurements: PubChem BioAssay (NCATS)
Values joined by “and” are separate entries in the source; they are usually repeats but may differ in a detail not shown here. Identical values can stand only once. Results filed as inconclusive are left out. Active and inactive are the calls of the source. Calls come from the whole dose curve; as a rule, active = well fitted curve in the direction sought with a large enough effect; inconclusive = small, poorly fitted or top-dose-only effect, or another doubt; inactive = no such curve, though single readings can be large; an effect the other way counts as inactive or inconclusive.

Experiments:
[1] = molecular target: Cellular tumor antigen p53 (Homo sapiens) (UniProt P04637); assay: Primary qHTS for small molecule compounds that upregulate eGFP-tagged delta133p53alpha (in N-terminal) cells. (AID 2060322); conditions: NCI-H358 eGFP-delta133p53alpha fluorescence, 24 h; activation: stronger effect = higher value;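 note: series mostly up to about 56 µM; 0% = DMSO vehicle and 100% = reference activator; nearly all actives have a fitted effect of over 75% in size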
Sequence of Cellular tumor antigen p53 (Homo sapiens) (P04637 whole entry, looked up): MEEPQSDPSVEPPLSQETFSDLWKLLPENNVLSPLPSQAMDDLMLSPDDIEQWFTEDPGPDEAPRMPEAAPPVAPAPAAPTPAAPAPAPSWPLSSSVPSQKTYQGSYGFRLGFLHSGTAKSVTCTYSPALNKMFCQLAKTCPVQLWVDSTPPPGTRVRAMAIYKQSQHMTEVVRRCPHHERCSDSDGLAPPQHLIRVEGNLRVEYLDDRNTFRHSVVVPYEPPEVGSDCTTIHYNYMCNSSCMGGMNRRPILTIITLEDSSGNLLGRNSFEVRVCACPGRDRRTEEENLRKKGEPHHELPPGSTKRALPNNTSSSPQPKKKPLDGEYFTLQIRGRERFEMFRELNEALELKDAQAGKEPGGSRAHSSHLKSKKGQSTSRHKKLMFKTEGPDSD
In short: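 NCI-H358 cells pre-induced 24 h with 10 ng/ml doxycycline to express N-terminal eGFP-delta133p53alpha, then dosed 24 h at 37C without doxycycline; fixed, Hoechst-stained, GFP intensity by laser scanning cytometry, normalized to DMSO (0%) and 57.5 uM 5-azacytidine (100%).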

[2] = molecular target: Aldehyde dehydrogenase, mitochondrial (Homo sapiens) (UniProt P05091); assay: qHTS for Inhibitors of the Aldehyde Dehydrogenase Family (ALDH2) Primary screen (AID 2061308);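 note: plate controls were vehicle for no effect and reference inhibitor for full effect; nearly all actives have a fitted effect of over 55% in size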
[3] = molecular target: Retinaldehyde dehydrogenase 3 (Homo sapiens) (UniProt P47895); assay: qHTS for Inhibitors of the Aldehyde Dehydrogenase Family (ALDH1A3) Primary screen (AID 2061315);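 note: plate controls were DMSO vehicle for no effect and reference inhibitor for full effect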

Cc1cc(N2CCCCC2)nc2ccccc12
inactive: activation [1] 13.7% | Potency [2] | Potency [3]

CC1(C)NC2N(C1=O)c1ccccc1C2(O)CC(C(=O)O)n1cnc2ccccc2c1=O (stereo unspecified)
inactive: activation [1] -9.16% | Potency [2] | Potency [3]

CN1CCN(S(=O)(=O)c2ccc(-c3cnc(N)c(C(=O)Nc4cccnc4)n3)cc2)CC1
inactive: activation [1] -18.8% | Potency [2] | Potency [3]

C=C(C)[C@@H]1CC=C(COC(=O)NC(=O)c2ncn3c(=O)n(C)nnc23)CC1
inactive: activation [1] 10% | Potency [2] | Potency [3]

C=C1[C@H]2CCC3[C@]4(C)CCC[C@@](C)(C(=O)O)C4CC[C@]3(C2)[C@H]1OC(C)=O (stereo partly specified)
inactive: activation [1] -17.6% | Potency [2] | Potency [3]

CCOc1ccc(-c2ccc(Cn3c(CC(C)(C)C(=O)O)c(SC(C)(C)C)c4cc(OCc5ccc(C)cn5)ccc43)cc2)cn1
inactive: activation [1] -1% and 3% | Potency [2] | Potency [3]

O=C(Nc1ccc(Cl)cc1)C1CCCN(C(=O)c2cccc(-c3ccco3)c2)C1 (stereo unspecified)
inactive: activation [1] -4.77% | Potency [2] | Potency [3]

O=C(OC[C@H]1O[C@H](O[C@H]2CO[C@H](CO)[C@@H](O)[C@@H]2O)[C@H](O)[C@@H](O)[C@H]1O)c1ccccc1
inactive: activation [1] -4.58% | Potency [2] | Potency [3]

CC1C(=O)OCC2=CCN3CCC(OC(=O)C(C)(O)C1(C)O)C23 (stereo unspecified)
inactive: activation [1] -5.36% | Potency [2] | Potency [3]

C[C@H](C(=O)NC1CCCC1)N(C(=O)Cn1nnc(-c2ccc3c(c2)OCO3)n1)C1CCCCC1
inactive: activation [1] 9% | Potency [2] | Potency [3]

CC(CCC1(O)OC2CC3C4CCC5CC(O[C@@H]6O[C@H](CO)[C@@H](O)[C@H](O)[C@H]6O[C@@H]6O[C@@H](C)[C@H](O)[C@@H](O)[C@H]6O)C(O)CC5(C)C4CCC3(C)C2C1C)CO[C@@H]1O[C@H](CO)[C@@H](O)[C@H](O)[C@H]1O (stereo partly specified)
inactive: activation [1] 9.82% | Potency [2] | Potency [3]

Cc1[nH]c2ccccc2c1CCNC(=O)c1ccccc1F
inactive: activation [1] -0.477% | Potency [2] | Potency [3]

N#C[C@@H]1CCCN1C(=O)CNC12CC3CC(CC(O)(C3)C1)C2
inactive: activation [1] 15% | Potency [2] | Potency [3]

COc1cc(/C=C/C(=O)OC2[C@H](O)CC(O)(C(=O)O)C[C@H]2O)ccc1O (stereo partly specified)
inactive: activation [1] 7.63% | Potency [2] | Potency [3]

C=C(C)[C@@H]1CC[C@]2(C(=O)O)CC[C@]3(C)[C@H](CCC4[C@@]5(C)CCC(=O)C(C)(C)C5C(O)C[C@]43C)C12 (stereo partly specified)
inactive: activation [1] 13% | Potency [2] | Potency [3]

CC(C)=CCC(O)/C(C)=C/CO[C@@H]1O[C@H](CO)[C@@H](O)[C@H](O)[C@H]1O (stereo partly specified)
inactive: activation [1] -15.2% | Potency [2] | Potency [3]

CC1OC(OC2C(C)OC(OC3C(OC(=O)/C=C/c4ccc(O)cc4)C(CO)OC(OC4(COC(=O)/C=C/c5ccc(O)cc5)OC(CO)C(O)C4O)C3OC3OCC(O)(CO)C3O)C(O)C2O)C(O)C(O)C1O (stereo unspecified)
inactive: activation [1] 14.5% | Potency [2] | Potency [3]

CC(C)=CCC/C(C)=C/CC/C(C)=C/CC[C@]1(C)CCc2cc(O)cc(C)c2O1
inactive: activation [1] -3.05% | Potency [2] | Potency [3]

C/C=C1\[C@H](O[C@@H]2O[C@H](CO)[C@@H](O)[C@H](O)[C@H]2O)OC=C(C(=O)OC)[C@H]1CC(=O)O
inactive: activation [1] 3.82% | Potency [2] | Potency [3]

CC(C)C(=O)OC[C@H]1O[C@H](O[C@H]2O[C@H](CO)[C@@H](O)[C@H](O)[C@H]2O)[C@H](O)[C@@H](O)[C@@H]1O
inactive: activation [1] -6.11% | Potency [2] | Potency [3]

COC(=O)C[C@H]1C(C)(C)[C@H](OC(C)=O)C2CC3=C4CC(=O)O[C@@H](c5ccoc5)[C@]4(C)CCC3[C@@]1(C)C2=O (stereo partly specified)
inactive: activation [1] 2.68% | Potency [2] | Potency [3]

O=C1Nc2ccccc2C(O)(c2ccccc2)C1O (stereo unspecified)
inactive: activation [1] 0.763% | Potency [2] | Potency [3]

Cc1ccccc1C(=O)Nc1ccc(C(=O)N2CCC[C@@H](O)c3cc(Cl)ccc32)c(C)c1
inactive: activation [1] 0% | Potency [2] | Potency [3]

C[C@@H]1CC[C@@]2(OC1)O[C@H]1C[C@H]3[C@@H]4CC=C5C[C@@H](O)CC[C@]5(C)[C@H]4CC[C@]3(C)[C@H]1[C@@H]2C
inactive: activation [1] -4.46% | Potency [2] | Potency [3]

C/C=C(/C)C(=O)O[C@H]1[C@H](OC(=O)/C(C)=C\C)[C@@]23C(CC1(C)C)[C@]1(CCC4[C@@]5(C)CC[C@H](O[C@@H]6O[C@H](C(=O)O)[C@@H](O)[C@H](O[C@@H]7O[C@H](CO)[C@H](O)[C@H](O)[C@H]7O[C@@H]7O[C@@H](C)[C@H](O)[C@@H](O)[C@H]7O[C@@H]7OC[C@@H](O)[C@H](O)[C@H]7O)[C@H]6O[C@@H]6O[C@H](CO)[C@H](O)[C@H](O)[C@H]6O)C(C)(C)C5CC[C@@]4(C)[C@]1(C)C[C@H]2O)O[C@H]3O (stereo partly specified)
inactive: activation [1] -8.93% | activity change, negative = inhibition [2] -1.6% [at 11.2 µM] | activity change, negative = inhibition [3] -5.71% [at 11.2 µM]

CC1(CO)CC[C@]2(C(=O)O[C@@H]3O[C@H](CO)[C@@H](O)[C@H](O)[C@H]3O)CC[C@]3(C)C(=CCC4[C@@]5(C)CC[C@H](O[C@@H]6O[C@H](C(=O)O)[C@@H](O)[C@H](O)[C@H]6O)C(C)(C)C5CC[C@]43C)C2C1 (stereo partly specified)
inactive: activation [1] -4.46% | Potency [2] | Potency [3]

COC(=O)c1cc(OC)cc(OC)c1C(=O)c1c(OC)cc2c(c1O)C1CCC(O)C(C)(O2)O1 (stereo unspecified)
inactive: activation [1] 25.2% | Potency [2] | Potency [3]

COCCOCCOc1ccc(C2=N[C@@](C)(C(=O)O)CS2)c(O)c1
inactive: activation [1] 1.67% | Potency [2] | Potency [3]

CC(=O)OCC1(O)CCC2C(COC3OC(CO)C(O)C(O)C3OC(=O)/C=C/c3ccc(O)cc3)=COC(OC(=O)CC(C)C)C21 (stereo unspecified)
inactive: activation [1] 11.5% | Potency [2] | Potency [3]

CCn1nnnc1NCc1ccc(C(C)C)cc1
inactive: activation [1] 3% | Potency [2] | Potency [3]

CCNC(=O)Nc1ccc(-c2nc3c(c(N4CCOC[C@@H]4C)n2)CCN(c2ncccn2)C3)cc1
inactive: activation [1] -14.3% | Potency [2] | Potency [3]

CC(=O)NC(C(=O)OC1CCC(C)(C)C2CC=C3C(=O)OCC3(O)C12C)C(C)C (stereo unspecified)
inactive: activation [1] -16.8% | Potency [2] | Potency [3]

COC(=O)C1=CO[C@@H](O[C@@H]2O[C@H](CO)[C@@H](O)[C@H](O)[C@H]2O)[C@@H]2[C@@H](C)[C@@H](O)C(O)[C@H]12 (stereo partly specified)
inactive: activation [1] 14.5% | Potency [2] | Potency [3]

Cc1cc(Cn2cnc3c2CC(C(=O)O)N(C(=O)C(c2ccccc2)c2ccccc2)C3)ccc1N(C)C (stereo unspecified)
inactive: activation [1] -7.64% | Potency [2] | Potency [3]

C=C1C(=O)O[C@@H]2C[C@]3(C)[C@@H](CCC(C)=O)[C@@H]3C[C@H]12
inactive: activation [1] 5.36% | Potency [2] | Potency [3]

CC1=CC(=O)[C@]2(O[C@@H]3O[C@@H](C)[C@H](O)[C@@H](O)[C@H]3O)C=CO[C@@H](O[C@@H]3O[C@H](CO)[C@@H](O)[C@H](O)[C@H]3O)[C@H]12
inactive: activation [1] -18.3% | Potency [2] | Potency [3]

COC(=O)c1ccccc1O[C@@H]1O[C@H](CO[C@@H]2OC[C@@H](O)[C@H](O)[C@H]2O)[C@@H](O)[C@H](O)[C@H]1O
inactive: activation [1] -12.2% | Potency [2] | Potency [3]

CC(=O)O[C@@H]1[C@@H](O)[C@H](C)O[C@@H](O[C@H]2[C@@H]3C=CO[C@@H](O[C@@H]4O[C@H](CO)[C@@H](O)[C@H](O)[C@H]4O)[C@@H]3[C@@]3(CO)O[C@@H]23)[C@@H]1OC(=O)/C=C/c1ccccc1
inactive: activation [1] 4.58% | Potency [2] | Potency [3]

CNC(=O)c1ccccc1Sc1ccc2c(/C=C/c3ccccn3)n[nH]c2c1
inactive: activation [1] -18.6% and -9.82% | Potency [2] | Potency [3]

Cn1nnc(-c2ccc(-c3ccc(N4C[C@H](CO)OC4=O)cc3F)cn2)n1
inactive: activation [1] -5.36% | Potency [2] | Potency [3]

CC(=O)N1CCN(Cc2ccc([C@H](C)Nc3nccc(N4C(=O)OC[C@@H]4C(C)C)n3)cc2)CC1
inactive: activation [1] -16.1% | Potency [2] | Potency [3]

Cc1cccc(S(=O)(=O)N2CCC[C@@H]2CCN2CCC(C)CC2)c1
inactive: activation [1] 0% | Potency [2] | Potency [3]

O=C(Cc1ccc(Cl)cc1)Nc1cnccc1C(=O)O
inactive: activation [1] -12.3% | Potency [2] | Potency [3]

C=C1CCC2C(C)(C(=O)O)CC(O)CC2(C)C1CC/C(C)=C/C(=O)O (stereo unspecified)
inactive: activation [1] -9.92% | Potency [2] | Potency [3]

O=C(c1ccccn1)N(Cc1cccs1)C1(C(=O)NC2CCCCC2)CCCCC1
inactive: activation [1] -1.67% | Potency [2] | Potency [3]

Cn1cc(C2=C(c3coc4ccccc34)C(=O)NC2=O)c2cc(Br)ccc21
inactive: activation [1] -23.2% | Potency [2] | Potency [3]

C/C(=C\CC[C@H](CO)[C@@H]1CC[C@]2(C)C3=C(CC[C@@]12C)[C@@]1(C)CCC(=O)C(C)(C)C1CC3)C(=O)O (stereo partly specified)
inactive: activation [1] -4.58% | Potency [2] | Potency [3]

Cc1ccc(F)cc1S(=O)(=O)N[C@@H]1CCN(Cc2ccc(OC(C)C)cc2)C1
inactive: activation [1] -2.39% | Potency [2] | Potency [3]

CC1CCN(C(=O)CC#N)CC1N(C)c1ncnc2[nH]ccc12 (stereo unspecified)
inactive: activation [1] 1.79% | Potency [2] | Potency [3]

CC(C)CC(=O)NCCn1cc(C(=O)O)c(=O)cc1C(O)c1ccccc1 (stereo unspecified)
inactive: activation [1] -1.53% | Potency [2] | Potency [3]

C=C(CCC1C(C)(O)CCC2C(C)(C)C(O)CCC12C)C(O)CO (stereo unspecified)
inactive: activation [1] -7.14% | Potency [2] | Potency [3]

COC(O)(CC(C)C)C1Oc2cc(C)[nH]c(=O)c2O1 (stereo unspecified)
inactive: activation [1] -26.7% | Potency [2] | Potency [3]
